{"source": "PubChem BioAssay AID504444", "about": "(National Center for Advancing Translational Sciences (NCATS), 2011)", "note": "Among all 360,000 compounds or so, about 7,500 (2.1%) were called active. Roughly 20% stayed inconclusive and do not appear here. Shown is part of a subset that was picked to be rich in actives. A number with no mark means an inactive call. Calls come from the whole dose curve; as a rule, active = well fitted inhibition curve with a large enough effect; inconclusive = small, poorly fitted or top-dose-only effect, or effect the other way; inactive = flat fitted curve, though single readings scatter. % is set by controls: 0 for no effect and ±100 for the full control effect; potency is the fitted concentration of half-maximal effect."}
{"assay": "Nrf2 qHTS screen for inhibitors; note: nearly all actives have a fitted effect of over 60% in size", "conditions": "A549 ARE-Fluc reporter, luciferase luminescence, 18-24 h; series mostly up to 46 µM; activity change, negative = inhibition: at the top concentration", "how_it_was_run": "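Quantitative HTS in A549 cells stably bearing an antioxidant response element-firefly luciferase construct. Inhibition of Nrf2-driven transcription was scored by luminescence after 18-24 h of compound exposure at 37 °C.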"}
{"smiles": "CCN(CC)c1ccc(NC(=O)CN2C(=O)c3cccnc3Oc3ccc(Cl)cc32)c(C)c1", "activity change, negative = inhibition": "-2.21%"}
{"smiles": "Cc1ccc(/C=C(\\C#N)C(=O)Nc2cc(C)ccc2C)cc1", "activity change, negative = inhibition": "5.62%"}
{"smiles": "CN(C(=O)c1cccc(NC(=O)Cc2ccc(NC(=O)C3CCN(C(=O)C4CCCCC4)CC3)cc2)c1)C1CCC1", "activity change, negative = inhibition": "5.92%"}
{"smiles": "O=C1C=CC(=O)N1c1ccc(N2CCCCC2)cc1", "Potency": "25.9 µM (active)"}
{"smiles": "CC(=O)OC1=C(C(C)=O)N(Cc2ccccc2)S(=O)(=O)c2ccccc21", "activity change, negative = inhibition": "-4.38%"}
{"smiles": "O=C(O)CN1CCN(C(c2ccccc2)c2ccccc2)CC1", "activity change, negative = inhibition": "8.98%"}
{"smiles": "COc1ccc(C(=O)N(Cc2ccccc2)Cc2ccc(OC)c(COc3ccc(NC(C)=O)cc3)c2)c(O)c1", "activity change, negative = inhibition": "1.88%"}
{"smiles": "OC(COc1ccccc1)CN1CCN(c2cccc(Cl)c2)CC1", "note": "(stereo unspecified)", "activity change, negative = inhibition": "5.04%"}
{"smiles": "CCC(=O)Nc1c(S(=O)(=O)c2ccccc2)c2nc3ccccc3nc2n1Cc1ccccc1", "Potency": "14.6 µM (active)"}
{"smiles": "CCn1c(CN2CCC(C)CC2)nc2cc(NC(=O)c3ccccc3[N+](=O)[O-])ccc21", "activity change, negative = inhibition": "-4.26%"}
{"smiles": "OC[C@@H]1O[C@H](n2cnc3c(SCc4ccccc4)ncnc32)[C@H](O)[C@H]1O", "activity change, negative = inhibition": "20%"}
{"smiles": "COc1cccc(CNC(=O)C2CCC(CNS(=O)(=O)c3cccs3)CC2)c1", "note": "(stereo unspecified)", "activity change, negative = inhibition": "6.28%"}
{"smiles": "COc1cccc(Cn2c(SCc3ccc(C(=O)N4CCC(C)CC4)cc3)nc3ccncc32)c1", "Potency": "20.6 µM (active)"}
{"smiles": "Cc1noc(C)c1NC(=O)Nc1ccc2c(c1)C(=O)N([C@H](C)CO)C[C@H](C)[C@@H](CN(C)C(=O)Nc1ccc(C(F)(F)F)cc1)O2", "activity change, negative = inhibition": "-5.04%"}
{"smiles": "COc1cc(C(=O)NCC2(c3ccccc3)CCCC2)ccc1OC(C)C", "activity change, negative = inhibition": "-3.66%"}
{"smiles": "Cn1c(=O)n(C)c2cc(S(=O)(=O)Nc3ccc(F)cc3)ccc21", "Potency": "9.2 µM (active)"}
{"smiles": "CCc1ccc(Oc2coc3cc(OC(=O)c4cc5ccccc5oc4=O)ccc3c2=O)cc1", "Potency": "4.61 µM (active)"}
{"smiles": "C=CCSc1nc2ccccc2[nH]1", "activity change, negative = inhibition": "7.89%"}
{"smiles": "O=C(NC(Nc1nc2ccc([N+](=O)[O-])cc2s1)(C(F)(F)F)C(F)(F)F)c1ccccc1", "Potency": "2.59 µM (active)"}
{"smiles": "O=C(NCCCN1CCOCC1)c1ccc(N2CCCC2)c([N+](=O)[O-])c1", "activity change, negative = inhibition": "-6.15%"}
{"smiles": "CCCNC(=O)C(CC)n1nc(CC)n2c(cc3oc(C)cc32)c1=O", "note": "(stereo unspecified)", "activity change, negative = inhibition": "-22.5%"}
{"smiles": "Cc1ccc(-c2nn(CCC(=O)Nc3ccc(OC(F)(F)F)cc3)c(=O)c3ccccc23)cc1", "activity change, negative = inhibition": "3.4%"}
{"smiles": "CCCN(CC(=O)Nc1ccccc1C)C(=O)c1ccc(OCC(=O)N2CCOCC2)c(OCC)c1", "activity change, negative = inhibition": "1.1%"}
{"smiles": "CCOc1cccc(NC(=O)CSc2ncc(-c3ccc(Cl)cc3)[nH]2)c1", "activity change, negative = inhibition": "10.8%"}
{"smiles": "Cc1cc(Cl)ccc1OCC(=O)N(Cc1ccc(N(C)C)cc1)C1CCS(=O)(=O)C1", "note": "(stereo unspecified)", "activity change, negative = inhibition": "-18.6%"}
{"smiles": "CCOc1cc(C(=O)N(Cc2ccccc2)c2ccc(C)cc2)ccc1OCC(=O)N1CCOCC1", "activity change, negative = inhibition": "-7.76%"}
{"smiles": "COc1ccc(-c2onc(C)c2C)cc1S(=O)(=O)NCc1cccs1", "activity change, negative = inhibition": "-14.2%"}
{"smiles": "Cc1cccc(-n2ncc(C(=O)N3CCC(C)CC3)c2C2CCN(C(=O)OC(C)(C)C)CC2)c1", "activity change, negative = inhibition": "19.3%"}
{"smiles": "COC(=O)Cc1c(-c2[nH]c3ccccc3c2CC(=O)OC)[nH]c2ccccc12", "activity change, negative = inhibition": "5.69%"}
{"smiles": "Fc1ccc2[nH]c3c(N4CCSCC4)ncnc3c2c1", "Potency": "18.4 µM (active)"}
{"smiles": "CCc1ccc(CN(C)Cc2nc(Cc3ccccc3)no2)nc1", "activity change, negative = inhibition": "0%"}
{"smiles": "Cc1cccc(-n2c(SCC(N)=O)nc3c(oc4ccccc43)c2=O)c1", "activity change, negative = inhibition": "1.69%"}
{"smiles": "FC(F)(F)c1ccc(-c2cccc3c2C2CC3CCN2Cc2ccccc2)cc1", "note": "(stereo unspecified)", "activity change, negative = inhibition": "-5.75%"}
{"smiles": "CCOc1ccc(-c2n[nH]c3c2C(c2ccccc2OC)N(c2ccc(Br)cc2)C3=O)cc1", "note": "(stereo unspecified)", "activity change, negative = inhibition": "-90.3%"}
{"smiles": "CCOC(=O)/C(=N\\Nc1ccccc1[N+](=O)[O-])c1csc(Nc2ccccc2)n1", "Potency": "20.6 µM (active)"}
{"smiles": "Cc1ccc(OCCSc2nc(C)c(Cc3ccccc3)c(=O)[nH]2)cc1", "activity change, negative = inhibition": "7.59%"}
{"smiles": "CC(C)(C)c1ccc(S(=O)(=O)Nc2ccc(O)c(Sc3nc4ccccc4s3)c2)cc1", "activity change, negative = inhibition": "1.33%"}
{"smiles": "COc1ccc(S(=O)(=O)N2CCCCC2)cc1NC(=O)COc1ccccc1", "activity change, negative = inhibition": "-5.84%"}
{"smiles": "COC(=O)[C@]1(Cc2ccccc2)N[C@H](CN(C)S(=O)(=O)c2ccc(F)cc2)[C@@H]2C(=O)N(Cc3ccccc3)C(=O)[C@@H]21", "activity change, negative = inhibition": "-3.86%"}
{"smiles": "COc1cccc(NC(=O)c2ccc(S(=O)(=O)N(C)C)cc2)c1", "activity change, negative = inhibition": "-11.6%"}
{"smiles": "O=C(CCCCCCCC(=O)N1CCCCC1)N1CCCCC1", "activity change, negative = inhibition": "-7.85%"}
{"smiles": "CCOC(=O)c1ccc(NC(=O)c2nc[nH]c2C(=O)N[C@@H](CCCCNC(=O)OC(C)(C)C)C(=O)OC(C)(C)C)cc1", "Potency": "23.1 µM (active)"}
{"smiles": "Cc1c(C)n(Cc2ccc(Cl)cc2)c2ccc(C(=O)N3CCN(c4ccccc4F)CC3)cc12", "activity change, negative = inhibition": "-26.6%"}
{"smiles": "Cc1ccccc1-c1cc(C(=O)NCc2cccs2)n(CC2CC(c3cccnc3)=NO2)n1", "note": "(stereo unspecified)", "Potency": "20.6 µM (active)"}
{"smiles": "CC(=O)OC(C)C[N+](C)(C)C", "note": "(stereo unspecified)", "Potency": "0.461 µM (active)"}
{"smiles": "COc1ccc(N2CCN(Cc3nc4c(c(=O)[nH]c(=O)n4C)n3Cc3ccc(Cl)cc3)CC2)cc1", "activity change, negative = inhibition": "2.8%"}
{"smiles": "N#CCSc1nc2c(c(=O)n1Cc1ccccc1)C1(CCCC1)Cc1ccccc1-2", "activity change, negative = inhibition": "10.3%"}
{"smiles": "C[C@H](CO)N1C[C@H](C)[C@@H](CN(C)Cc2ccc(-c3ccccc3)cc2)Oc2ccc(NC(=O)Cn3cnnn3)cc2C1=O", "activity change, negative = inhibition": "0.445%"}
{"smiles": "O=C1CC[C@@H]2CC3(C[C@@H]4CCN1[C@H]24)Nc1cc([N+](=O)[O-])ccc1NC3=NC1CCCCC1", "note": "(stereo partly specified)", "activity change, negative = inhibition": "5.71%"}
{"smiles": "CCCCCCC1(C)NC(c2ccc3c(c2)OCO3)=CC(c2ccccc2O)N1", "note": "(stereo unspecified)", "activity change, negative = inhibition": "2.14%"}
{"smiles": "O=C1c2ccccc2C2=Nc3ccccc3SC(c3ccccc3F)C12", "note": "(stereo unspecified)", "Potency": "23.1 µM (active)"}
{"smiles": "CSc1ncc(Sc2ccccc2)c(C(=O)O)n1", "activity change, negative = inhibition": "0.799%"}
{"smiles": "CCN1CCC(O)(/C=C/c2ccc(C)cc2)C(C(=O)/C=C/c2ccc(C)cc2)C1", "note": "(stereo unspecified)", "activity change, negative = inhibition": "-22.3%"}
{"smiles": "O=C(/C=C/c1ccc(F)cc1)Nc1cccc(S(=O)(=O)Nc2cccc(C(F)(F)F)c2)c1", "activity change, negative = inhibition": "-7.06%"}
{"smiles": "COc1ccc(CCNc2nc(-c3ccc(F)cc3)cc(C(F)(F)F)n2)cc1OC", "activity change, negative = inhibition": "8.32% [at 9.27 µM]"}
{"smiles": "COc1ccc(Cl)cc1NC(=O)c1sc2nc3c(cc2c1N)CN(C)CC3", "activity change, negative = inhibition": "1.59%"}
{"smiles": "CCN(CC)S(=O)(=O)c1ccc(N2CCCC2)c(NC(=O)c2ccc([N+](=O)[O-])o2)c1", "activity change, negative = inhibition": "-12.4%"}
{"smiles": "Cn1c(=O)c2c(-c3ccccc3Br)n(Cc3ccccc3)cc2n(C)c1=O", "activity change, negative = inhibition": "-16.6%"}
{"smiles": "CSc1ccc(CCNC(=O)c2cnn(-c3ccccc3)c2-n2cccc2)cc1", "activity change, negative = inhibition": "-8.32%"}
{"smiles": "COc1ccccc1-c1noc(CSc2nnc(-c3ccccc3)n2-c2ccc(C)c(C)c2)n1", "activity change, negative = inhibition": "-2.74%"}
{"smiles": "O=C(NCc1ccccc1)c1cccc(NC(=O)N2CCSc3ncccc32)c1", "activity change, negative = inhibition": "-16%"}
